DT40 TDP1 no CPT – qHTS for Inhibitors of human tyrosyl-DNA phosphodiesterase 1 (TDP1): qHTS in cells in absence of CPT; Potency, µM (titrated, usually from 46.2 µM), for the others: at the top dose activity change, negative = growth inhibition, actives largely listed as inhibitors; AID 686978, 2013; DT40 Tdp1-/- hTDP1 cells, no CPT, ATP luminescence, 48 h; hit rate 15% among 420,000; further: on the % scale 0 is the no-effect control and ±100 the full control effect; nearly all actives have a fitted effect of over 55% in size
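Seeded 400 DT40-hTDP1 cells/well (vehicle DMSO, no 20 nM CPT); pinned compounds; ≥48 hr at 37 °C; CellTiter-Glo luminescence as viability measure.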
TDP1 inh – TDP1 (human) enzyme inhibition | AID 485290 | Q9NUW8 | hit rate 0.28% among 350,000 | recombinant TDP1, AlphaScreen DNA substrate cleavage | Potency, µM (series often up to 130 µM), without a hit: at the top dose activity change, negative = inhibition, most hits filed as inhibitors; further: on the % scale 0 is the no-effect control and ±100 the full control effect; nearly all actives have a fitted effect of over 40% in size
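Here, a 5' biotin and 3' phosphotyrosine-FITC DNA oligonucleotide reports Tdp1 activity: intact substrate bridges AlphaScreen beads, while cleavage leaves a 3' phosphate and drops signal. All incubations at room temperature.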
ClpP mod – qHTS Assay for Activators of ClpP; hit rate 1.9% among 340,000; purified B. subtilis ClpP, FRET peptide cleavage, 20 min; ATP-dependent Clp protease proteolytic subunit (Bacillus subtilis (strain 168)), P80244; AID 651965, 2013; Potency, µM (highest dose often 57.5 µM), for the others: at the top dose activity change, negative = active; active means well fitted falling curve with a large enough effect; inconclusive means small, poorly fitted or top-dose-only effect; inactive means no such curve, though single readings can be large or run the other way; further: the source files actives as falling curves though it sought activators and does not explain the sign; nearly all actives have a fitted effect of over 65% in size
Target sequence (P80244 whole entry, looked up): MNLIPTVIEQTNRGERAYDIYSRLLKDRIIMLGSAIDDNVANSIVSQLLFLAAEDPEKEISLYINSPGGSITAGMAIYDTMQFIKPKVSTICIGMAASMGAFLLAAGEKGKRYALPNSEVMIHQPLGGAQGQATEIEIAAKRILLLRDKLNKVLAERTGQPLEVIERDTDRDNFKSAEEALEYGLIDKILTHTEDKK
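FRET quenching reversal measured ClpP activation: 10 microg/mL B. subtilis ClpP at pH 8 with the FRET-FV decapeptide, read at 430 nm after 320 nm excitation. The 20-min minus 0-min signal was scaled between DMSO/no-enzyme wells and ADEP (5.8 microM final).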
DT40 TDP1 CPT – growth inhibition of DT40 Tdp1-/-;hTDP1 cells with camptothecin (screen for TDP1 inhibitors). chicken DT40 Tdp1-/-;hTDP1 cells + 20 nM CPT, ATP luminescence, 48 h. hit rate 12% among 420,000. Potency, µM (doses to about 46.2 µM), for inactives: at the top dose activity change, negative = growth inhibition, actives largely listed as inhibitors; further: on the % scale 0 is the no-effect control and ±100 the full control effect; nearly all actives have a fitted effect of over 55% in size
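Chicken DT40 Tdp1-/- cells complemented with human TDP1, 400 cells/well, exposed to compounds plus 20 nM camptothecin for at least 48 h at 37 C; viability read as ATP content by CellTiter-Glo luminescence.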
* hit, by the source's call; ? = inconclusive; nt = not tested or not shown; [ ] = remark or other dose. Rows were chosen to be rich in hits. Some 17% of all compounds tested hit in one or more screens of this group. Unless noted, the call rests on the fitted dose curve; in most records, active means well fitted curve in the direction sought with a large enough effect; inconclusive means small, poorly fitted or top-dose-only effect, or another doubt; inactive means no such curve, though single readings can be large; an effect the other way counts as inactive or inconclusive. Potency means the concentration at half of the fitted maximal effect.

SMILES | DT40 TDP1 no CPT | TDP1 inh | ClpP mod | DT40 TDP1 CPT
Cn1nnnc1SCCNCc1ccc(OCc2ccc(Cl)cc2)cc1 | nt | 8.4% | 1.4% | nt
COc1ccccc1C(=O)Nc1nnc(-c2ccco2)s1 | -24.3% | 50.1µM* | -25.2% | ?
CC1=CC(C)(C)N(C(=O)CNC2CCCC2)c2cc(C)ccc21 | 25.9µM* | 10.1% | 2.5% | ?
Cc1ccc(N(CC(=O)NC(C)c2ccccc2)S(=O)(=O)c2c(C)noc2C)cc1 (stereo not given) | 16.4µM* | 12.3% | -6.4% | ?
CCNC(=O)c1cc2c(c(-c3cccc(-c4ccccc4F)c3)n1)[C@@H](CCO)N(C(=O)CC1CC1)C2 | ? | nt | 0.3% | 20.6µM*
CCc1c(C)nc2ncnn2c1NCCc1ccc(OC)c(OC)c1 | 13µM* | 0.0% | 1.3% | 14.6µM*
Cc1cc(C(=O)N2CCOCC2)n(-c2ccccc2)n1 | -5.1% | 0.0% | -2.0% | 0.2%
CN(Cc1ccccc1)S(=O)(=O)c1ccc(NC(=S)NC(=O)C(C)(C)C)cc1 | 16.4µM* | 2.7% | 708.2% | 20.6µM*
NC(=O)C1CCN(C(c2ccccc2Cl)c2nnnn2Cc2ccc3c(c2)OCO3)CC1 (stereo not given) | -18.0% | 1.9% | 0.1% | 10.2%
CC(C)CCCN1C(Nc2ccccc2)=NC[C@@H]1CC(C)C | 18.4µM* | nt | 1.7% | ?
CC(=O)c1c(-c2ccccc2)c2cc([N+](=O)[O-])ccc2[nH]c1=O | 14.6µM* | nt | 1.5% | ?
COc1ccc(N2C(=O)CS(=O)(=O)C23C(=O)N(Cc2ccc(F)cc2)c2ccc(C)cc23)cc1 (stereo not given) | 14.6µM* | 7.4% | -1.6% | ?
COc1ccc(C(=O)NCCCn2nc(C)cc2C)cc1S(=O)(=O)N1CCOCC1 | -1.4% | -0.8% | -7.9% | 0.1%
O=[N+]([O-])c1ccc2c(c1)C=C/C2=C\c1ccc(C=S)cc1 | 11.2µM* | nt | 0.6% | ?
O=C(OCC(=O)N1CCOCC1)c1cc(F)c(F)cc1Cl | 3.6% | nt | nt | 3.2%
O=C1C=C(Nc2ccccc2O)c2ccccc2C1=O | 3.26µM* | 10.7% | 3.9% | 3.66µM*
Nc1ncnc2nc(SCC(=O)N3CCN(c4ccccc4)CC3)[nH]c12 | -0.2% | 0.0% | 1.3% | -21.7%
CS(=O)(=O)N(CC(=O)Nc1ccccc1C(=O)N1CCCC1)c1ccccc1Br | -0.2% | 3.1% | 0.5% | -4.4%
COc1ccc(CCN2CC(C(=O)OCC(=O)c3c(N)n(CC(C)C)c(=O)n(C)c3=O)CC2=O)cc1OC (stereo not given) | 13µM* | nt | -3.3% | 20.6µM*
CC(=O)Nc1cccc(-c2ccnc3c2CC(C(=O)NCc2ccc(N4CCN(C)CC4)cc2)O3)c1 (stereo not given) | ? | nt | -2.6% | ?
CC(=O)NC12CC3CC(C1)CC(C(=O)N1CCN(S(=O)(=O)c4ccc(C(C)C)cc4)CC1)(C3)C2 | ? | 0.5% | 0.5% | ?
Cc1ccc(NC(=O)c2cc(C(=O)c3cc(Cl)ccc3O)cn(-c3ccc(C)cc3)c2=O)cc1 | 20.6µM* | 5.5% | 13.3% | 18.4µM*
COc1ccc(-c2nc3ccc(C)cn3c2NCc2ccccc2)cc1SC1CCCCC1 | 23.1µM* | nt | 3.4% | 13µM*
COC(=O)C(NC(C)=O)(Nc1nc2c(C)cc(C)cc2s1)C(F)(F)F (stereo not given) | 15.8µM* | 0.0% | 1.6% | ?
Cc1ccc(CNC(=O)CSc2nc3ccsc3c(=O)n2Cc2ccccn2)cc1 | -13.9% | -1.1% | nt | -1.0%
SMILES | DT40 TDP1 no CPT | TDP1 inh | ClpP mod | DT40 TDP1 CPT
CN1CCN(c2ccc(S(=O)(=O)N3CCOCC3)cc2)CC1 | 7.4% | 0.5% | -3.7% | 2.4%
CCCC/C=C/C(NC(=O)c1ccco1)c1ccccc1 (stereo not given) | nt | -9.9% | nt | nt
CCCNC(=O)c1ccc2c(c1)sc1nc(-c3ccc(C)cc3)cn12 | 5.8µM* | 0.0% | 31.6µM* | 5.8µM*
COc1ccc(NC(=O)N2CC[C@@]3(CCCN(C(=O)c4cc(C(F)(F)F)cc(C(F)(F)F)c4)C3)C2)cc1 | -26.8% | nt | nt | -7.4%
CC1CCCCN1S(=O)(=O)c1ccc(C(=O)Nc2nnc(C3CC3)o2)cc1 (stereo not given) | ? | 6.5% | 0.3% | 16.4µM*
Cc1nc(-c2ccc(F)cc2)sc1CCNC(=O)c1cccs1 | ? | 1.8% | ? | 20.6µM*
CNC(=O)C1CN(C(=O)c2cccc(S(=O)(=O)N3c4ccccc4CC3C)c2)c2ccccc2O1 (stereo not given) | 18.4µM* | 0.0% | 0.3% | ?
CCOCCCNC(=O)C1CCN(c2cc(C)nc3c(-c4ccc(Cl)cc4)c(C)nn23)CC1 | -12.7% | 2.3% | -12.4% | -12.4%
O=C(NCc1ccc(F)c(F)c1)c1ccc(-c2ccc(F)c(F)c2)c2ccoc12 | 20.6µM* | nt | ? | 18.4µM*
O=C(c1cccc(F)c1)N1CCN(C(=O)c2cc3nc(-c4ccco4)cc(C(F)(F)F)n3n2)CC1 | 14.6µM* | 3.2%[0.0935 µM] | nt | -23.7%
COc1cc(/C=C2\SC(=Nc3cccnc3)NC2=O)cc(OC)c1OC | ? | -8.2% | -0.1% | ?
CN(C)CCCNC(=O)c1cc2sc3ccccc3c2s1 | ? | 7.7% | nt | ?
CCCN(C(=O)C1CCN(S(=O)(=O)c2c(C)noc2/C=C/c2ccc(C)cc2)CC1)c1ccccc1F | 23.1µM* | -5.3% | -12.3% | ?
CCCCC1=CC2=CC(=O)C(C)(OC(=O)CC)C(=O)C2=CN1Cc1ccccc1 (stereo not given) | 18.4µM* | 14.9%[12.3 µM] | -0.4% | 13µM*
CC(C)CCNC(=O)c1ccccc1SCC(=O)NC1CCCCCCC1 | ? | -0.9% | -1.5% | 23.1µM*
Cc1ccc(OCC(=O)c2ccc(Cl)s2)c([N+](=O)[O-])n1 | 13µM* | -5.9% | 0.9% | 3.66µM*
COc1cccc(CNC(=O)CCNC(=O)N2CCn3c2nc2ccccc23)c1 | 15.6% | 2.2% | 0.4% | -13.3%
Cn1nc(C(=O)N2CCN(C(c3ccccc3)c3ccccc3)CC2)c2ccccc2c1=O | ? | 5.9% | -0.2% | 23.1µM*
O=C(c1ccc2c(=O)n(Cc3ccc(Cl)cc3)c(=S)[nH]c2c1)N1CCOCC1 | ? | 2.8% | 0.9% | ?
O=C(N/N=C/c1ccccn1)c1cc(-c2ccncc2)nc2ccccc12 | ? | 10.5% | 1.0% | ?
Cc1cccc(-c2noc(-c3ccc(NCc4ccccc4)c([N+](=O)[O-])c3)n2)c1 | -5.3% | 5.7% | 0.2% | -17.7%
COc1ccc(NC(=O)N(C)[C@H]2C[C@H]3c4[nH]c5ccc(-c6ccc7c(c6)OCO7)cc5c4CCN3C[C@H]2[C@H](C)O)cc1 | 10.3µM* | nt | ? | 8.2µM*
C=CCSC1=C(C#N)C(c2ccccc2C)CC(=O)N1 (stereo not given) | -26.0% | -4.5% | 28.2µM* | -8.7%
CC(C)(C)n1nc2c(c1NC(=O)Cc1ccc([N+](=O)[O-])cc1)CS(=O)(=O)C2 | -0.1% | 2.3% | 0.7% | -1.3%
